FLuc modulator: qHTS profiling assay for firefly luciferase inhibitor/activator using purifed enzyme and Km concentrations of substrates (counterscreen for miR-21 project); hit rate 6.9% among 360,000; purified FLuc, Km substrates, luminescence inhibition; AID 588342, 2011; Luciferin 4-monooxygenase (Photinus pyralis), P08659; Potency, µM (top dose mostly 57.5 µM), usual class: inhibitors; further: nearly all actives have a fitted effect of over 55% in size
Target sequence (P08659 whole entry, looked up): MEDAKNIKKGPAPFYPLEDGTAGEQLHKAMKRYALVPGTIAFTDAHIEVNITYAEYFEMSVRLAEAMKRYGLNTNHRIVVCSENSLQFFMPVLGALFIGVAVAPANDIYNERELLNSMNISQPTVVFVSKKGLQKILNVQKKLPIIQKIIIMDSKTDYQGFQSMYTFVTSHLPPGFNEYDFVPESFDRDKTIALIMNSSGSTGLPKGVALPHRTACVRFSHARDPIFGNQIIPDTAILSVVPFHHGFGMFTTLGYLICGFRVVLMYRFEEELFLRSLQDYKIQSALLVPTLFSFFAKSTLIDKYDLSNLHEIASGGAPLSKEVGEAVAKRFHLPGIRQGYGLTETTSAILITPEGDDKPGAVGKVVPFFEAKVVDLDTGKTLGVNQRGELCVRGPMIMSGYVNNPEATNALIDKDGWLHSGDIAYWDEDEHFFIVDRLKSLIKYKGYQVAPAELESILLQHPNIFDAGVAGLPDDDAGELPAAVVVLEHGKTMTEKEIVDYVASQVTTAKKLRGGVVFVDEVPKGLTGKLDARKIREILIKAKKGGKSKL
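Biochemical qHTS of compounds, final roughly 60 µM downward over six points, against 10 nM purified firefly luciferase using Km concentrations of substrates (10 uM D-luciferin, 10 uM ATP) in Tris acetate pH 7.5 buffer; luminescence output.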
SMN2 splice up: qHTS Assay for Enhancers of SMN2 Splice Variant Expression. HEK293 SMN2-luciferase splicing reporter, luminescence, 30-36 h. Potency, µM (series often up to 46.1 µM), most hits filed as activators. hit rate 2.8% among 210,000; further: nearly all actives have a fitted effect of over 55% in size
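qHTS luciferase splicing reporter: luminescence rises when SMN2 exon 7 is included in transfected HEK293 cells. Compound exposure lasted 30-36 h at 37C, with 4.5 mM final sodium butyrate as control, followed by a ONE-Glo read.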
ELG1 genotox: qHTS screen for small molecules that induce genotoxicity in human embryonic kidney (HEK293T) cells expressing luciferase-tagged ELG1. HEK293T ELG1-luciferase reporter, luminescence, 16 h. Potency, µM (highest dose often 46 µM), most hits filed as activators. hit rate 1.3% among 330,000. AID 504466, 2011; further: nearly all actives have a fitted effect of over 60% in size
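16 hr compound incubation (37 °C, 5% CO2) of HEK293T cells carrying luciferase-tagged ELG1; luciferase then measured by ONE-Glo luminescence after 30 min at RT.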
ELG1 DNA repair: qHTS screen for small molecules that inhibit ELG1-dependent DNA repair in human embryonic kidney (HEK293T) cells expressing luciferase-tagged ELG1 | HEK293T ELG1-luciferase reporter, luminescence, 16 h; DNA damage induced by 5-fluorouridine | Potency, µM (doses to about 46.1 µM), most hits filed as inhibitors | hit rate 2.3% among 330,000 | AID 504467, 2011; further: nearly all actives have a fitted effect of over 55% in size
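DMSO vehicle served as the neutral condition. Each well held 2,000 cells given 5-fluorouridine plus compound; after 16 hr at 37 °C/5% CO2, ONE-Glo was added and luciferase measured 30 min later.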
NPC1 promoter act: qHTS Assay for NPC1 Promoter Activators. Huh7 NPC1 promoter luciferase reporter, 24 h. AID 485313, 2010. Potency, µM (doses to about 9.22 µM), actives largely listed as activators. hit rate 2.4% among 320,000; further: nearly all actives have a fitted effect of over 60% in size
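Luminescence from an NPC1 promoter-driven luciferase reporter in stably transfected Huh7 cells was measured after 24 h compound treatment at 37 °C, followed by 10 min ambient incubation with luciferase detection reagent.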
Rab9 prom act: qHTS Assay for Rab9 Promoter Activators; Potency, µM (doses to about 9.22 µM), hits mostly activators; hit rate 2.8% among 320,000; Huh7 Rab9 promoter-luciferase reporter, luminescence, 24 h; further: nearly all actives have a fitted effect of over 60% in size
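Cell-based reporter: Huh7 stable for Rab9 promoter-driven luciferase, plated in reduced-serum medium with 10% FBS at 1500 cells/well, compound-treated 24 h at 37 °C, luminescence read after 10 min reagent.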
A number is an active result; i = inactive; ? = inconclusive; nt = no result shown; [ ] = remark or other dose. An excerpt weighted towards active compounds, which were near 9.4% of everything screened. The call rests on the fitted dose curve; in most records, active means well fitted curve in the direction sought with a large enough effect; inconclusive means small, poorly fitted or top-dose-only effect, or another doubt; inactive means no such curve, though single readings can be large; an effect the other way counts as inactive or inconclusive.

SMILES | FLuc modulator | SMN2 splice up | ELG1 genotox | ELG1 DNA repair | NPC1 promoter act | Rab9 prom act
CC(=Nc1ccc(Br)cc1)c1sc2ccccc2c1O | 1.35µM | nt | 3.66µM | ? | 3.16µM | 3.16µM
Cc1ccc2cc(CCNC(=O)c3cccc([N+](=O)[O-])c3)c(=O)[nH]c2c1 | i | i | i | ? | i | i
COc1c(O)ccc(/C=N\NC(=O)c2ccc3c(c2)OCO3)c1[N+](=O)[O-] | 15.1µM | nt | i | ? | i | i
Cc1ccc(C(=O)NCCc2cccs2)cc1 | 0.85µM | 0.5µM | ? | ? | 0.32µM | 0.1µM
COc1ccc2c(CC(=O)Nc3nc(C)cs3)coc2c1 | 23.9µM | i | i | ? | i | ?
O=C(CSc1ncn[nH]1)Nc1nc(-c2ccccc2)ns1 | ? | i | ? | i | i | i
O=C1CSC(=S)N1/N=C/c1ccc(O)c(O)c1O | ? | nt | i | 23µM | i | i
COc1ccc(NC(=O)Nc2ccc(CC(=O)O)cc2)cc1 | 13µM | i | i | i | i | i
O=C(NCCc1ccc(Cl)cc1)C1CCN(Cc2cc3ccccc3n2Cc2ccccc2)CC1 | i | nt | nt | nt | nt | nt
CSc1nsc2nc(=O)c(/C=C3\C(C)=Nc4ccc(C)cc43)c(N)n12 | 13µM | i | i | ? | i | i
O=C1CCCC(O)=C1C=Nc1ccc(O)cc1 | i | i | i | i | i | i
COc1ccc(CN(C(=O)c2cc(=O)c3ccccc3o2)C2CCS(=O)(=O)C2)cc1OC (configuration not stated) | i | i | i | i | i | i
COc1ccc(N2CCN(S(=O)(=O)CCNC(=O)c3ccc(C(F)(F)F)cc3)CC2)cc1 | i | nt | nt | nt | nt | nt
O=c1c2ccccc2nc(/C=C/c2c[nH]c3ccccc23)n1CCO | 10.7µM | nt | i | ? | ? | ?
COc1ccc(S(=O)(=O)c2c(Nc3c(C)cccc3C)sc(C(=O)c3ccc4c(c3)OCO4)c2N)cc1 | i | nt | nt | nt | nt | nt
COc1ccc(C(=O)C2CCN(C(=S)NCCc3ccccc3)CC2)cc1 | i | i | i | i | i | i
Cc1ccc(-c2cc(C(=O)NN3CCOCC3)c3cc(Br)ccc3n2)o1 | ? | i | i | ? | i | i
Cc1ccc2c(c1)-c1onc(C(=O)N3CCN(c4ccc(Cl)cc4)CC3)c1CO2 | i | nt | nt | nt | nt | nt
COc1ccc2nc(NC(=O)c3ccccc3F)sc2c1 | 0.338µM | nt | ? | ? | 0.447µM | 0.316µM
O=C(OCC(=O)N1CCN(C(=O)c2ccco2)CC1)c1cc(-c2ccc(Cl)c(Cl)c2Cl)nc2ccccc12 | i | i | i | ? | i | i
COCc1c(C(=O)Nc2nc(C)cs2)oc2ccccc12 | ? | i | i | i | i | i
COc1ccccc1CNS(=O)(=O)c1ccc(F)c(C(=O)Nc2cc(Cl)ccc2OC)c1 | i | nt | nt | nt | nt | nt
Cc1cc(C(=O)Nc2ccc3c(c2)OCO3)no1 | i | nt | i | i | i | i
CCc1nnc(NC(=O)C=C(C)C)s1 | ? | 10µM | ? | ? | ? | ?
CCOc1cc(C(N)=O)cc(Br)c1OC | i | i | i | 5.2µM | i | i
SMILES | FLuc modulator | SMN2 splice up | ELG1 genotox | ELG1 DNA repair | NPC1 promoter act | Rab9 prom act
COC(=O)c1ccccc1NC(=O)c1cc2sccc2n1C | ? | i | i | i | i | i
COc1cccc(NC(=O)c2csc3c2CCCCC3)c1 | 11µM | 13µM | nt | nt | nt | nt
Cc1c(C(=O)N2CCc3ccccc3C2)oc2ccccc12 | 23.9µM | nt | i | ? | ? | i
Cc1ccc(C(=O)Nc2nnc(S(=O)(=O)N(C)Cc3ccc(Cl)cc3)s2)cc1 | i | nt | nt | nt | nt | nt
CC(C)(C)OC(=O)NCCCCCNC(=O)c1[nH]cnc1C(=O)Nc1ccc(Cl)cc1 | i | nt | i | 21µM | i | i
CC(=O)Nc1ccc2nc(-c3ccco3)[nH]c2c1 | 17µM | ? | i | ? | i | ?
COc1ccc(N2CCN(C(CNS(=O)(=O)c3ccccc3)c3ccccc3)CC2)cc1 (configuration not stated) | i | nt | i | i | i | i
CCN(CC)S(=O)(=O)c1ccc(Cl)c(NC(=O)COC(=O)c2cccn2C)c1 | i | i | i | 15µM | i | i
